# PubChem BioAssay (NCATS)
# Results filed as inconclusive are left out. Activity calls are given as the source filed them. Calls follow the shape of the full dose curve. Square brackets hold non-standard residues; d marks the D form. Peptide text beside a SMILES is read from it. Nle = CCCC[C@H](N)C(=O)O
# Experiment: Confirmatory qHTS for VERO E6 Cytotoxicity Assay: Counterscreen for SARS-CoV-2 CPE Assay (AID 1508605); also: nearly all actives have a fitted effect of over 60% in size; as to activity change, negative = cytotoxic: % is scaled to controls: 0 for no effect and ±100 for the full control effect
# Settings: cell viability luminescence; series mostly up to 20 µM; activity change, negative = cytotoxic: at the top concentration
# Potency is read from the fitted curve at half-maximal effect.
Structure (SMILES),"activity change, negative = cytotoxic",Potency
C[C@@H]1CN(CC(=O)N2CC(C)(C)c3ncc(Cc4ccc(F)cc4)cc32)[C@@H](CN2CCOC[C@H]2C)CN1,-11.4% (inactive),–
CN(C)CCN(Cc1ccccc1)C(=O)c1cc(-c2ccc(F)cc2)n2nc(C(C)(C)C)cc2n1,-13.7% (inactive),–
COc1cc2nc(N3CCCCC3)nc(NC3CCN(C)CC3)c2cc1OC,–,10 µM (active)
CO[C@H]1/C=C\C=C(\C)C(=O)NC2=CC(=O)C(NCCN(C)C)=C(C[C@@H](C)C[C@H](OC)[C@H](O)[C@@H](C)/C=C(/C)[C@@H]1OC(N)=O)C2=O,–,5.62 µM (active)
CCCc1cc(C)[nH]c(=O)c1CNC(=O)c1cc(-c2ccnc(N3CCN(C)CC3)c2)cc2c1cnn2C(C)C,-18.7% (inactive),–
COC(=O)CC[C@@H](C)C1CCC2C3CCC4C[C@H](OC(C)=O)CCC4(C)C3C[C@H](O)C21C (stereo not given in full),-2.3% (inactive),–
COc1cc(-n2cnc3cc(-c4ccc(Cl)cc4)sc3c2=O)ccc1OCCN1CCCC1,-16.3% (inactive),–
C[C@H](NC(=O)[C@H](Cc1ccccc1)NC(=O)OCc1ccccc1)C(=O)CF,4.12% (inactive),–
Cc1ccc(-c2c(C(=O)CCl)n(CCCO)c3ncnc(N)c23)cc1,-16.4% (inactive),–
CC(C)(C)c1ccc(C(=O)Nc2cc(Cl)c(Br)cc2C(=O)O)cc1,–,10 µM (active)
CN(C)c1nc(NC2CCC(NCCc3ccc(Br)cc3OC(F)(F)F)CC2)nc2ccccc12 (stereo not given),–,3.98 µM (active)
CC(C)(C[C@@](O)(Cc1cc2ccncc2[nH]1)C(F)(F)F)c1cc(F)ccc1O,-24.4% (inactive),–
CSc1ccc(C(=O)/C=C/c2cc(C)c(OC(C)(C)C(=O)O)c(C)c2)cc1,-15.5% [at 40 µM] (inactive),–
CS(=O)(=O)NCC1CCC(Nc2nc3c(s2)CCSc2ccccc2-3)CC1 (stereo not given),-16% (inactive),–
O[C@H]1[C@H]2c3cc4c(cc3CN3CCC(=C[C@@H]1O)[C@H]23)OCO4,–,3.16 µM (active)

# Experiment: Confirmatory qHTS for activators (rescue) of SARS-CoV-2 Cytopathic Effect (CPE) (AID 1508606); also: nearly all actives have a fitted effect of over 70% in size; as to CPE rescue (activation): 0% is about no effect
# Settings: Vero E6 SARS-CoV-2 CPE rescue, viability luminescence; series mostly up to 20 µM; CPE rescue (activation): at the top concentration
Structure (SMILES),CPE rescue (activation),Potency
CC1(C)CC[C@]23CO[C@@]4(CCC5[C@@]6(C)CC[C@H](O[C@@H]7OC[C@H](O[C@@H]8O[C@H](CO)[C@@H](O)[C@H](O)[C@H]8O[C@@H]8OC[C@@H](O)[C@H](O)[C@H]8O)[C@H](O)[C@H]7O[C@@H]7O[C@H](CO)[C@@H](O)[C@H](O)[C@H]7O)[C@@](C)(CO)C6CC[C@@]5(C)[C@]4(C)C[C@H]2O)[C@@H]3C1 (stereo not given in full),13.9% [at 6.64 µM] (inactive),–
CN(C)CCN(Cc1ccc(-c2ccc(CNCCc3ccccc3)cc2)cc1)C(=O)CCC1CCCC1,-14.6% (inactive),–
Cc1nnc(-c2ccc(-c3ccc(C(=O)Nc4ccc(O)c(N5CCN(C)CC5)c4)cc3)c(C)c2)o1,–,8.91 µM (active)
CCOc1ccc(-c2nc(-c3cccc4c3CCC4NCCO)no2)cc1OCC (stereo not given),–,11.2 µM (active)
CCCC[C@@H](C=O)NC(=O)[C@H](CC(C)C)NC(=O)[C@H](CC(C)C)NC(C)=O (Ac-Leu-Leu-[Nle]-aldehyde),–,2 µM (active)
Cc1cnc(NC(=O)c2cc(S(=O)(=O)N(C)C)ccc2N2CCCC2)s1,–,2.82 µM (active)
COc1ccc(NS(=O)(=O)c2sc3ccc(Cl)cc3c2C)cc1N1CCNCC1,–,10 µM (active)
CC(=O)c1c(OCCN2CCCCC2)c(OCCC(C)c2ccc(F)cc2)c2oc(C)nc2c1C (stereo not given),–,10 µM (active)
COc1cc(NC(=O)Nc2cccc(CNC(=O)O[C@H]3CCOC3)c2)ccc1-c1cnco1,-1.53% (inactive),–
CCC[C@@H](NC(=O)N1C(=O)C(CC)(CC)[C@@H]1Oc1ccc(C(=O)N2CCN(C)CC2)cc1)c1ccc2c(c1)OCO2,–,11.2 µM (active)
CN(C)CCN(Cc1ccccc1)C(=O)c1cc(-c2ccc(F)cc2)n2nc(C(C)(C)C)cc2n1,13.2% (inactive),–
COc1cc2nc(N3CCCCC3)nc(NC3CCN(C)CC3)c2cc1OC,–,3.55 µM (active)
COc1cc(-n2cnc3cc(-c4ccc(Cl)cc4)sc3c2=O)ccc1OCCN1CCCC1,–,3.55 µM (active)
C[C@H](NC(=O)[C@H](Cc1ccccc1)NC(=O)OCc1ccccc1)C(=O)CF,–,0.126 µM (active)
CN(C)c1nc(NC2CCC(NCCc3ccc(Br)cc3OC(F)(F)F)CC2)nc2ccccc12 (stereo not given),-11% (inactive),–
